Cycloheximide cs – counter-screen hit for Shiga toxin inhibitors, cycloheximide. max response, %. AID 2314. cell reporter, cycloheximide protein synthesis inhibition counterscreen. actives 12% (n = 300,000); in the data active means max response mostly above about 13%, no sharp cut-off; inactive means mostly below about 14%; further: read at 38.3 µM for the half of the compounds with a filed dose; 0% is about no effect
LmPK inhibitor – LmPK (Leishmania mexicana) enzyme inhibition; Potency, µM (top dose mostly 57.5 µM), inactives show at the top dose activity change, negative = inhibition, usual class: inhibitors; Q27686; actives 0.37% (n = 290,000); purified LmPK, Kinase-Glo ATP luminescence, 1 h; further: potency means the concentration at half of the fitted maximal effect; on the % scale 0 is the no-effect control and ±100 the full control effect
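In 50 mM imidazole pH 7.2 with 7 mM MgCl2, LmPK (0.1 nM) turned over PEP (0.5 mM) and ADP (0.1 mM) for 1 h at room temperature. Luciferase read-out of ATP.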
TbPYK inhibitor – inhibitors of Trypanosoma brucei pyruvate kinase. Q57TT1. TbPYK enzyme, Kinase-Glo Plus ATP luminescence, 45 min. Potency, µM (titrated, usually from 76.8 µM), for inactives: at the top dose activity, negative = inhibition, actives largely listed as inhibitors. actives 0.12% (n = 410,000); further: potency means the concentration at half of the fitted maximal effect; on the % scale 0 is the no-effect control and ±100 the full control effect; nearly all actives have a fitted effect of over 50% in size
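Luminescence from Kinase-Glo Plus, added after a 45-minute room-temperature reaction, served as the end-point read-out. The enzyme and substrate were preincubated with compound before ADP (130 uM final) initiated turnover. Concentration-effect curves came from normalized qHTS data.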
FBPA Giardia inh – Giardia lamblia aldolase inhibition. A8B2U2. purified Giardia FBPA. Potency, µM (series often up to 59.6 µM), for inactives: at the top dose activity, negative = inhibition, actives largely listed as inhibitors. actives 0.71% (n = 290,000). AID 2451; further: potency means the concentration at half of the fitted maximal effect; on the % scale 0 is the no-effect control and ±100 the full control effect; nearly all actives have a fitted effect of over 55% in size
Target sequence (A8B2U2 whole entry, looked up): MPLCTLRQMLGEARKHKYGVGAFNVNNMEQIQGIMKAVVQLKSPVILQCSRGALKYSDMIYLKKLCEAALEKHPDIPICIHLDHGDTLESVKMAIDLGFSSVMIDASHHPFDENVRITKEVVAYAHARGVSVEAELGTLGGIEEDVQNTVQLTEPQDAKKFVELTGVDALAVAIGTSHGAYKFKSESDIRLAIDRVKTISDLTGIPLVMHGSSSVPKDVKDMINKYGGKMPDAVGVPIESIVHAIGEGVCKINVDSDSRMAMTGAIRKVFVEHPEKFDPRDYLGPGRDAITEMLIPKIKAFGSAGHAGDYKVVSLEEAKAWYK
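40 nM FBPA preincubated 10 min at RT with compound (up to 57.5 uM final), then substrate plus GAPDH/TPI/NAD/arsenate coupling and diaphorase/resazurin added. Fluorescence read after 20 min at RT, 525/598 nm.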
Sm TGR block – blocks Schistosoma mansoni thioredoxin glutathione reductase; purified TGR, DTNB reduction, TNB absorbance 405 nm; Potency, µM (top dose mostly 114 µM), inactives show at the top dose activity change, negative = inhibition, actives largely listed as inhibitors; actives 3% (n = 360,000); AID 485364; further: potency means the concentration at half of the fitted maximal effect; on the % scale 0 is the no-effect control and ±100 the full control effect; nearly all actives have a fitted effect of over 60% in size
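Kinetic colorimetric format: TGR-catalysed, NADPH-driven DTNB reduction monitored via TNB absorbance. Enzyme dispensed at 20 nM; compound exposure 15 min at room temperature before reaction start.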
Shiga toxin inh – Shiga toxin inhibition | Vero cells, Shiga toxin protein synthesis inhibition reporter | inhibition, % at 38.7 µM | actives 9.2% (n = 290,000) | AID 2315; in the data active means inhibition mostly above about 28%, no sharp cut-off; inactive means mostly below about 43%; further: 0% is about no effect
The depositor's hits bear a star; ? = inconclusive; / = no result given; [ ] = remark or other dose. Shown is part of a subset that was picked to be rich in hits. Unless noted, the call rests on the fitted dose curve; in most records, active means well fitted curve in the direction sought with a large enough effect; inconclusive means small, poorly fitted or top-dose-only effect, or another doubt; inactive means no such curve, though single readings can be large; an effect the other way counts as inactive or inconclusive.

SMILES	Cycloheximide cs	LmPK inhibitor	TbPYK inhibitor	FBPA Giardia inh	Sm TGR block	Shiga toxin inh
Cc1ccc(OC(C)C(=O)N2CCN(CCc3ccccn3)CC2)cc1C (configuration not stated)	/	/	-5%	/	4%	/
CCN(CC(=O)Nc1ccc(NC(C)=O)cc1)CC(=O)Nc1cccc2ccccc12	/	/	-2%	/	/	/
Oc1oc(-c2ccccc2)nc1C=Nc1cccc2ccccc12	20*	1%	12%	-20%	-9%	26
O=C(N/N=C/c1ccoc1)c1ccccc1F	75*	-11%	-4%	-1%	6%	90*
Cc1ccc(C)n1-c1nnc(N2CCCC(C(=O)Nc3ccc(C(C)C)cc3)C2)s1 (configuration not stated)	/	/	1%	/	-16%	/
Cc1cccn2cc(CCNC(=O)c3cccs3)nc12	18*	-1%	0%	14%	5%	33
Cc1nc(N2CCOCC2)[nH]c(=O)c1C(O)C(Cl)(Cl)Cl (configuration not stated)	1	-6%	-2%	2%	45µM*	-4
CN(C)C(=O)c1ccc(-c2nccc(-n3ccnc3)n2)cc1	/	/	/	-4%	/	/
O=c1cc(-c2ccccc2Cl)oc2c(Br)ccc(O)c12	31*	3%	-6%	0%[89.2 µM]	-21%	78*
COc1cccc(NC(=O)Cn2c(=O)n(-c3ccc(C)cc3)c(=O)c3ccc(C(=O)NCc4ccco4)cc32)c1	/	/	-4%	/	1%	/
C[C@H]1C=C2C=C[C@H](C)[C@H](CC[C@@H]3C[C@@H](O)CC(=O)O3)[C@H]2[C@@H](OC(=O)[C@@H](C)CCO)C1	/	/	/	-7%	/	/
CN(c1ccccc1)S(=O)(=O)c1cccc(C(=O)NCC(c2cccs2)N2CCOCC2)c1 (configuration not stated)	/	/	1%	/	/	/
C/C(=N\N1CCN(Cc2ccccc2)CC1)c1ccco1	15	2%	2%	0%	/	53*
COc1ccc(C2SCCN2C(=S)Nc2cccc(Cl)c2)cc1 (configuration not stated)	7	4%	-4%	-8%	-5%	12
COC(=O)c1sc(N2C(=O)c3oc4cc(C)c(C)cc4c(=O)c3C2c2ccccc2F)nc1C (configuration not stated)	/	/	-1%	/	0%	/
CCOC(=O)c1[nH]cnc1C(=O)NC(C)C	-3	1%	1%	-28%	0%	-5
Cc1cccc(NC(=O)NNC(=O)c2c(Cl)c(C)nn2C)c1	-3	3%	1%	0%	1%	-4
C/C(=N\NC(=O)c1cnccn1)c1ccc([N+](=O)[O-])cc1	20*	0%	0%	-4%	7%	10
Clc1ccc2nc(-c3ccc(Br)s3)cn2c1	22*	?	-6%	?	-33%	41*
CCc1ccccc1NC(=O)c1ccc2c(c1)N(Cc1cc(C)ccc1C)C(=O)c1ccccc1S2(=O)=O	/	/	-5%	/	-3%	/
O=C(COC(=O)CNC(=O)c1ccco1)Nc1ncc(Cl)cc1Cl	/	/	-10%	/	40µM*	/
Fc1cccc(Cc2noc(CN3CCCCC3c3ccccn3)n2)c1 (configuration not stated)	35*	1%	-7%	-22%	4%	82
O=C(Cc1c[nH]c2ccccc12)NCC(=O)Nc1ccc(F)c(F)c1F	/	/	0%	/	-2%	/
N#Cc1nc(NCCCCO)nc(Nc2ccccc2)n1	/	/	/	2%	/	/
C[C@@H](NC(=O)[C@@H]1CCCN1C(=O)[C@@H]1CCCN1C(=O)c1cccc2ccccc12)c1ccccc1	/	/	-9%	/	/	/
SMILES	Cycloheximide cs	LmPK inhibitor	TbPYK inhibitor	FBPA Giardia inh	Sm TGR block	Shiga toxin inh
CCC(=O)c1ccc(/C=C/c2nc3ccccc3n2C)o1	30*	-24%	-14%	-11%	?	67*
CCc1nc2ccc(C(=O)NCCc3ccccn3)cn2c1N(C)Cc1cccs1	/	/	0%	/	/	/
COc1ccc(-c2nnc(N(C)C(=O)C3CCOC3)s2)cc1 (configuration not stated)	/	/	6%	/	/	/
CC(C)c1ccc(OCC(=O)NCCO)cc1	53*	0%	-2%	2%	-22%	93*
CC(=O)c1cnc2nc(SCc3ccc(Cl)cc3)nn2c1C	11	2%	1%	4%	-11%	10
CCOC(=O)c1cc2c(s1)-c1c(C)cccc1OC2	51*	6%	2%	-1%	5%	168*
CCc1ccc(C(=O)NC(Cc2c[nH]c3ccccc23)C(=O)OCC(=O)c2ccc(Br)cc2)cc1 (configuration not stated)	/	/	7%[15.4 µM]	/	8%	/
Fc1ccccc1CSc1nnc(-c2ccccc2)o1	50*	-8%	2%	0%	0%	75*
CN(CC(=O)Nc1c(Cl)cccc1Cl)C(=O)c1cccn1C	1	-3%	-3%	/	-29%	-6
N#CCC(=O)N/N=C\c1cc(Br)ccc1OC/C=C/c1ccccc1	26*	-3%	-2%	/	6%	98*
CN(C)c1ccc(C(=O)OCc2ccc(Br)cc2)cc1	16	0%	1%	-1%	4%	67*
Cc1ccsc1C(=O)N/N=C/C=C/c1ccccc1[N+](=O)[O-]	30*	2%	-1%	-1%	2%	117*
Nc1c(C(=O)N2CCOCC2)oc2ccccc12	18*	1%	1%	/	0%	15
O=C(CCSCc1ccccc1Cl)N1CCN(c2ccccn2)CC1	41*	3%	2%	-1%	4%	44*
CC(=O)Nc1ccc(NC(=O)CSc2ccc(-c3ccc4c(c3)OCO4)nn2)cc1	18	-7%	-16%	6%	-4%	21
CC(=O)COc1ccc2c3c(c(=O)oc2c1C)CCCCC3	19*	-1%	4%	-2%	-3%	64*
O=C(Nc1scc(-c2ccc(F)cc2)c1C(=O)O)c1ccco1	56*	?	-3%	16%	2%	92*
COc1cc(OC)c(N(C)C(=O)c2sc3nc4n(c(=O)c3c2C)CCCC4)cc1Cl	/	/	6%	/	32µM*	/
Cc1ccc(Nc2nc(C)cs2)cc1	54*	-14%	-13%	-20%	0%[57.1 µM]	125*
CC(=O)C1CCCN(C(=O)c2ccc3oc(CCc4ccccc4)nc3c2)C1 (configuration not stated)	36*	-2%	7%	17%	?	89*
O=C(Nc1ccc2c(c1)CCC2)C1COc2ccccc2O1 (configuration not stated)	58*	-3%	6%	4%	-6%	40*
O=C(Nc1ccc2c(c1)OCO2)c1ccc2c(c1)OCO2	40*	?	-3%	-1%	7%	67*
O=C(NC(c1ccc(Cl)cc1)c1ccsc1)C1CCN(CCOc2ccc(Cl)cc2)CC1 (configuration not stated)	/	/	0%	/	/	/
CN(C)CC#CCC(O)(c1ccccc1)c1ccccc1	-2	0%	-7%	1%	-9%	-16
CCCn1c(CCC(=O)Nc2cc(OC)cc(OC)c2)nc2cccnc21	/	/	-2%	/	0%	/
Cn1ncc2c1ncn1nc(CCc3ccccc3)nc21	52*	-5%	-1%	1%	10%	68*
O=C(N/N=C\c1cn[nH]c1-c1ccccc1)c1cccnc1	2	-4%	0%	-1%	3%	-7
